From PubChem BioAssay (NCI) come the findings set out here.

About 83,000 compounds went through this panel and 20% of them were active in at least one assay; those are over-represented in the sample as a whole.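 Note: values are percent growth. 100 is the growth of untreated cells, values between 100 and 0 indicate rising inhibition; between -100 and 0 indicates cell death.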 Values without a mark were called inactive. Activity calls are given as the source filed them. How the source made its calls: active means growth percent below 10; inactive means the rest.

One experiment concerns HCT-116 colon. The experiment is described as follows: NCI-60 one-dose screen, 48 h (100 = growth as untreated, 0 = no growth, -100 = all killed). The settings on record: 10 µM unless noted.
Turning to `COc1cc(C)ccc1Oc1nc(Nc2ccc(N3CCOCC3)cc2)ncc1N=Cc1cc(C(F)(F)F)cc(C(F)(F)F)c1`, the growth was 47.6%.

On to `c1ccc(-c2cn3ccnc3c(-c3ccc4c(c3)ncn4C3CCCCC3)n2)cc1`, for which the growth was 96.2%.

Take `Nc1c(C(=O)Nc2cccc3ccccc23)sc2nc3c(cc12)COCC3`: the growth was 26.3%.

As to `O=C1CCC23OC(C(O)c4ccccc4N12)C1C(Br)=NOC13` (stereo not given), the growth was 94.6%.

As to `O=Cc1[nH]c(Sc2ccccc2)c2ccccc12`, the growth was 60.6%.

As to `CCOC(=O)c1sc(/N=C2\NC(=O)/C(=C/c3ccc(N4CCN(C)CC4)cc3)S2)nc1C`, the growth was 103%.

`COc1cc(C2=NN(c3ccccc3)C(c3cccc(Nc4ccnc5cc(C(F)(F)F)ccc45)c3)C2)cc(OC)c1OC` (stereo not given): the growth is 89.7%.

Consider `COc1ccc(OCC(=O)OC(C)C)cc1`, for which the growth is 114%.

With `CC1=C(CCCOC(=O)NCCCl)C2=C(C)C3(CC3)[C@@](C)(O)C(=O)C2=C1`, the growth is 28.2%.

For `Nc1ccccc1NS(=O)(=O)c1ccc(Cl)cc1`, the growth is 97%.

As for `N#Cc1ccc(C2C3=C(CCCC3=O)OC3=C2C(=O)c2ccccc2C3=O)cc1` (stereo not given), the growth was 6.16% (active).

In the case of `C=CCn1c(SCC(=O)Nc2ccc(C(=O)/C=C/c3cc(OC)c(OC)c(OC)c3)cc2)nnc1-c1ccccc1`, the growth is 15.8%.

On to `NS(=O)(=O)c1ccc(C2C3=C(CCCC3=O)OC3=C2C(=O)c2ccccc2C3=O)cc1` (stereo not given), for which the growth is -73.6% (active).

As to `COc1ccc2nc3nc4ccc[nH]c4cc3c2c1`, the growth is 104%.

Take `COc1ccc(Nc2nc(SCC(C)C)nc(-c3ccc(F)cc3)c2C#N)cc1`: the growth is 35.7%.

Take `NC(=O)CN1C(=O)c2ccccc2C1=O`: the growth is 102%.

Turning to `COc1cccc(C(=O)OCCn2nc3c4c(cccc42)C(=O)c2ccccc2-3)c1O`, the growth was 29.6%.

The test system of a further experiment is HCC-2998 colon. The experiment is described as above. The settings on record: 10 µM unless noted.
Turning to `O=C(Nc1nc2ccc(C(F)(F)F)cc2s1)c1cc(Cl)ccc1O`, the growth is 10.9%.

As to `NC(N)=NC(N)=Nc1cc2ccccc2c2ccccc12`, the growth was 26.2%.

Consider `CC(=O)Oc1c2c(nc3c1c1ccccc1n3Cc1ccccc1)-c1ccccc1C2`, for which the growth was 87.9%.

In the case of `CN1C(=O)c2cc(Cl)nc3c(NC(=O)c4cccc(Cl)c4)c(Cl)c(NC(=O)c4cccc(Cl)c4)c1c23`, the growth was 9.23% (active).

Regarding `CCOCCc1c(O)nc(SC)[nH]c1=O`, the growth was 39.4%.

Take `COc1ccc2[nH]c(=O)c(/C=C/C(=O)/C=C/c3ccc(O)c(OC)c3)cc2c1`: the growth was -74% (active).

For `CCOC(=O)c1c(C)nc2c(c1N)/C(=C/c1cccs1)C(=O)N2Cc1ccccc1`, the growth was 96%.

For `O=C(CCc1nnc2sc(OCc3ccccc3)nn12)c1nc2ccc([N+](=O)[O-])cc2[nH]1`, the growth was 101%.

Consider `COc1ccc2c(c1)Oc1nc(N)c(C#N)c(N)c1C2Sc1ccc(O)cc1` (stereo not given), for which the growth was 98.5%.

On to `O=C(Nc1nccs1)c1noc2ccccc12`, for which the growth was 105%.

Take `Cc1cccc(C)c1NCc1nnc(-c2ccco2)o1`: the growth is 103%.

On to `CCOC(=O)C1=C(C)n2nc(CC#N)c(C#N)c2NC1c1ccc(Cl)cc1` (stereo not given), for which the growth was 99.9%.

Turning to `CCOc1ccccc1C(=O)/C=C/c1cc2ccccc2[nH]c1=O`, the growth was -97.6% (active).

Consider `COc1cc(NC(=O)Nc2cnc(Nc3ccc(N4CCOCC4)cc3)nc2Oc2ccc(F)cc2)cc(OC)c1`, for which the growth was 101%.

Regarding `Cc1cc(Cl)cc(CN(Cc2ccccc2)Cc2c(O)ccc3ccccc23)c1O`, the growth is 91.5%.

As to `NC[C@@H]1CCN(c2cc3c(cc2F)c(=O)n(N)c(=O)n3Cc2ccc(-c3ccccc3)cc2)C1`, the growth is 96%.

For the molecule `O=C(/C(=C/c1ccc([N+](=O)[O-])cc1)SCc1ccc(F)cc1)c1ccc(Cl)cc1`, the growth was 84.3%.

Take `COc1ccc(Cl)c([N+](=O)[O-])c1`: the growth was 104%.

As to `COc1cc(C)ccc1Oc1nc(Nc2ccc(N3CCOCC3)cc2)ncc1N=Cc1cc(C(F)(F)F)cc(C(F)(F)F)c1`, the growth was 91.6%.

Take `c1ccc(-c2cn3ccnc3c(-c3ccc4c(c3)ncn4C3CCCCC3)n2)cc1`: the growth was 105%.

In the case of `Nc1c(C(=O)Nc2cccc3ccccc23)sc2nc3c(cc12)COCC3`, the growth is 85.5%.

For the molecule `O=C1CCC23OC(C(O)c4ccccc4N12)C1C(Br)=NOC13` (stereo not given), the growth is 100%.

Take `O=Cc1[nH]c(Sc2ccccc2)c2ccccc12`: the growth is 109%.
